Values without a mark were called inactive. Inconclusive results are not listed. Where a call stands in place of a potency, no number is given. The source made the active and inactive calls. Unless noted, calls follow the shape of the dose curve; as a rule, active = well fitted curve in the direction sought with a large enough effect in the repeat runs; inconclusive = weak or mixed curves; inactive = no such curve, though single readings can be large; an effect the other way counts as inactive or inconclusive.
Experiments:
[1] = target: Luciferin 4-monooxygenase (Photinus pyralis) (UniProt P08659); experiment: qHTS assay to identify small molecule inhibitors of firefly luciferase (AID 1224835); also: nearly all actives have a fitted effect of over 25% in size; conditions: purified P. pyralis luciferase, luminescence inhibition; series mostly up to 115 µM
Luciferin 4-monooxygenase (Photinus pyralis), sequence (P08659 whole entry, looked up): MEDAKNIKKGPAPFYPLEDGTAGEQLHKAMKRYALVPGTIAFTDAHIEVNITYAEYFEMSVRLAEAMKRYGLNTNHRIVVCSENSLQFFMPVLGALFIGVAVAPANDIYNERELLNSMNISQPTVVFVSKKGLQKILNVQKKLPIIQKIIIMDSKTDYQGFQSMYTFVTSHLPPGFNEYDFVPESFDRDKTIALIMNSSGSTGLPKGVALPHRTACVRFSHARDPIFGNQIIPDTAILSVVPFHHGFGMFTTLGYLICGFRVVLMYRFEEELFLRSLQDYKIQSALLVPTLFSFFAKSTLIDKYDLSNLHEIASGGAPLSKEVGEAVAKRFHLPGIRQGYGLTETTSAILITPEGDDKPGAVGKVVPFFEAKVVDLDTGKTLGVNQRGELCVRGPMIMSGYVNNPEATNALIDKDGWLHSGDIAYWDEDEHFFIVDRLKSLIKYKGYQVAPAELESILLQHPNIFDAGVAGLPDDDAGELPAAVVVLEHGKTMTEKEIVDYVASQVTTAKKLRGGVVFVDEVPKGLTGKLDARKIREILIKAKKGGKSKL
Outline: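 Quantitative HTS format; KM concentrations of both substrates. Purified P. pyralis FLuc activity quantified from luminescence images.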

[2] = qHTS assay to identify small molecule agonists of the constitutive androstane receptor (CAR) signaling pathway - cell viability counter screen (AID 1224836); conditions: HepG2-CYP2B6-hCAR viability, CellTiter-Fluor, 23 h, PK11195 added to every well; series mostly up to 92.4 µM; also: nearly all actives have a fitted effect of over 45% in size
Outline: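 Fluorescence from CellTiter-Fluor indicates live cells after 23 h exposure. The human hepatoma line expresses hCAR and a CYP2B6-2.2kb reporter. Incubation medium contains 0.75 uM PK11195 (final).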

[3] = qHTS assay to identify small molecule antagonists of the constitutive androstane receptor (CAR) signaling pathway - cell viability counter screen (AID 1224837); conditions: HepG2-CYP2B6-hCAR viability, CellTiter-Fluor, 23 h, co-treated with 50 nM CITCO; series mostly up to 92.4 µM; also: nearly all actives have a fitted effect of over 45% in size
Outline: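 HepG2 cells stably expressing hCAR and a CYP2B6-2.2kb reporter were plated and pre-incubated 4 hr at 37 C/5% CO2, then given compounds at 15 concentrations plus 50 nM CITCO (final). After 23 hr, viability was read by CellTiter-Fluor fluorescence.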

[4] = qHTS assay to identify small molecule antagonists of the estrogen related receptor signaling pathway with the pleiotropic PPARgamma coactivator (PGC) from Tox21 10K library - cell viability counter screen (AID 1224840; active = well fitted cell-killing curve with a large enough effect in the repeat runs, not every such curve was filed as active; also: nearly all actives have a fitted effect of over 40% in size); conditions: PGC/ERR reporter cells viability, CellTiter-Fluor, 17.5 h; series mostly up to 92.4 µM
Outline: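 PGC/ERR cells were seeded at 2,000 cells/well and left 6 hours at 37 C/5% CO2 before pin-tool addition of compounds in DMSO. After 17.5 hours at 37 C, CellTiter-Fluor was added and fluorescence read 30 minutes later.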

[5] = qHTS assay to identify small molecule antagonists of the estrogen related receptor signaling pathway with the pleiotropic PPARgamma coactivator (PGC) from Tox21 10K library (AID 1224841; call rule not given here; also: actives are mostly falling curves and most rising ones were filed inactive; nearly all actives have a fitted effect of over 50% in size); conditions: PGC/ERR reporter cell line, ONE-Glo luciferase, 18 h; series mostly up to 92.4 µM
Outline: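 PGC/ERR reporter cells were seeded at 2,000 cells/well and held 6 hours at 37 C/5% CO2 before pin-tool addition of compounds in DMSO. After 18 hours at 37 C, One-Glo was added and luminescence read after 30 minutes at room temperature.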

[6] = qHTS assay to identify small molecule agonists of the estrogen related receptor signaling pathway with the pleiotropic PPARgamma coactivator (PGC) from Tox21 10K library (AID 1224842); conditions: PGC/ERR reporter cell line, luciferase ONE-Glo, 18 h; series mostly up to 92.4 µM; also: nearly all actives have a fitted effect of over 15% in size
Outline: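 PGC/ERR reporter cells (NTP line) were seeded 2,000 per well, rested 6 h at 37 C/5% CO2, then pin-dosed with compounds in DMSO for 18 h at 37 C; luciferase read by One-Glo luminescence after 30 min at room temperature.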

[7] = target: Thyrotropin receptor (Homo sapiens) (UniProt P16473); experiment: qHTS assay to identify small molecule agonists of the thyroid stimulating hormone receptor (TSHR) signaling pathway (AID 1224843; calls by dose curve; also: nearly all actives have a fitted effect of over 45% in size); conditions: TSHR-HEK293 cells, cAMP HTRF, agonist mode, 30 min; series mostly up to 92.4 µM
Thyrotropin receptor (Homo sapiens), sequence (P16473 whole entry, looked up): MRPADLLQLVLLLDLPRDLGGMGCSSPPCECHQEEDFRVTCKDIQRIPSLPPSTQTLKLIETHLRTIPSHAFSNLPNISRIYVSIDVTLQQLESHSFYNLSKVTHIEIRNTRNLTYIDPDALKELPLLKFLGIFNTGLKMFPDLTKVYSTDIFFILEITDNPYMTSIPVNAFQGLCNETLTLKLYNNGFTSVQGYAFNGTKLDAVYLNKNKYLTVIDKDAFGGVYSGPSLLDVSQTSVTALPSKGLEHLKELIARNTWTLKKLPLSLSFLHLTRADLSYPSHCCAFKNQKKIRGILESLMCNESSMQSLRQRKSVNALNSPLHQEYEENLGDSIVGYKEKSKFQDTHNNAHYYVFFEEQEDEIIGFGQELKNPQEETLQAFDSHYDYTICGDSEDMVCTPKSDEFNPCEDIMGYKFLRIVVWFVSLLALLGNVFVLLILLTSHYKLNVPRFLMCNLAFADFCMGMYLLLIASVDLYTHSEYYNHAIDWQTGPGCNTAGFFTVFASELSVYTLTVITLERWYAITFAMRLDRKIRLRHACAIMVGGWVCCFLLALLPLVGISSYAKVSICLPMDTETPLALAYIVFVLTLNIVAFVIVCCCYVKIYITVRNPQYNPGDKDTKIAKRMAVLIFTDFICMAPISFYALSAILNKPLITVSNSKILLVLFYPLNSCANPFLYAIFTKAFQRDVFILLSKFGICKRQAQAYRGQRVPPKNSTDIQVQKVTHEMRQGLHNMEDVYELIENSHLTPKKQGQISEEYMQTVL
Outline: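 Cell line HEK293 with TSHR; density 800/well. Exposure 30 min RT. Readout HTRF cAMP (cAMP-d2/anti-cAMP-cryptate), 1 h RT before reading.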

[8] = qHTS assay to identify small molecule agonists of the hypoxia (HIF-1) signaling pathway - cell viability counter screen (AID 1224844; calls by dose curve; also: nearly all actives have a fitted effect of over 50% in size); conditions: HRE-bla ME-180 viability, CellTiter-Glo luminescence, 17 h; series mostly up to 76.8 µM
Outline: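 HRE-bla ME-180 cells in medium with 0.5% dialyzed FBS were preincubated 5 hrs at 37C, exposed to compounds for 17 hrs, then viability was read as CellTiter-Glo luminescence after 30 min at room temperature, in the reporter wells.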

[9] = qHTS assay to identify small molecule agonists of H2AX (AID 1224845; active = well fitted activation curve with a large enough effect in the signal ratio in the repeat runs, not every such curve was filed as active; the % refers to the signal ratio); conditions: CHO-K1 phospho-H2AX Ser139 HTRF, 3 h; series mostly up to 154 µM
Outline: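 Wild-type CHO-K1 cells plated overnight, then exposed 3 hr at 37C to compounds at 15 concentrations (0.76% DMSO). Lysed, then HTRF anti-pH2AX(S139)-cryptate/anti-H2AX-d2 detection after 24 hr at room temperature; emissions 665 and 620 nm.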

[10] = qHTS assay to identify small molecule agonists of the hypoxia (HIF-1) signaling pathway (AID 1224846; active = well fitted activation curve with a large enough effect in the signal ratio in the repeat runs, not every such curve was filed as active; the % refers to the signal ratio); conditions: HRE-bla ME-180 cells, beta-lactamase ratio, 17 h; series mostly up to 76.8 µM
Outline: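 HRE-bla ME-180 cells (beta-lactamase reporter under hypoxia response element) were plated at 2,000 cells/well in medium with 0.5% dialyzed FBS, rested 5 hrs, then given compounds in DMSO for 17 hrs at 37C, 5% CO2. Reporter induction was read with CCF4-AM FRET substrate.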

[11] = qHTS assay to identify small molecule antagonists of the estrogen related receptor (ERR) signaling pathway from Tox21 library (AID 1224848); conditions: ERR reporter cell line, luciferase antagonist mode, 18 h; series mostly up to 92.4 µM; also: nearly all actives have a fitted effect of over 50% in size; also: potency is read from the fitted curve at half-maximal effect
Outline: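 Screening used an ERR reporter line supplied by NTP, exposed for 18 h at 37 C to library compounds delivered in DMSO. Signal was luciferase luminescence developed with ONE-Glo at room temperature for 30 min.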

[12] = qHTS assay to identify small molecule agonists of the estrogen related receptor (ERR) signaling pathway from Tox21 library (AID 1224849; calls by dose curve; also: nearly all actives have a fitted effect of over 15% in size); conditions: ERR reporter cell line, ONE-Glo luciferase, 18 h; at 92.4 µM (top of the series) unless noted
Outline: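 ERR reporter cell line (NTP) seeded, rested 6 h at 37 C/5% CO2, then pinned with Tox21 compounds in DMSO. After 18 h at 37 C, ONE-Glo luciferase luminescence was read following 30 min at room temperature.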

[13] = qHTS RealTime-Glo MT Cell Viability Assay in HepG2 cells - 24 hour (AID 1224867); conditions: RealTime-Glo luminescence; series mostly up to 76.8 µM; also: nearly all actives have a fitted effect of over 50% in size
Outline: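 HepG2 suspension premixed with RealTime-Glo reagents is plated at 600 cells per well and left 5 h at 37 C/5% CO2. Compounds in DMSO then go in, and bioluminescence reflecting viable cell number is recorded over 40 h.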

[14] = A CellTox Green Cytotoxicity Assay to monitor cytotoxicity in HEK293 cells - 0 hour (AID 1224869); conditions: CellTox Green fluorescence; series mostly up to 76.8 µM; also: nearly all actives have a fitted effect of over 50% in size
Outline: (§1)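 HEK293 cells premixed with CellTox Green dye were seeded at 600 cells/well and left 5 h at 37 C/5% CO2 before pin transfer of 23 nL compound in DMSO. Fluorescence from dye bound to dead-cell DNA was read during 40 h treatment.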

[15] = qHTS RealTime-Glo MT Cell Viability Assay in HepG2 cells - 40 hour (AID 1224870); conditions: RealTime-Glo luminescence; series mostly up to 76.8 µM; also: nearly all actives have a fitted effect of over 50% in size
Outline: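 HepG2 cells mixed with RealTime-Glo MT reagents (NanoLuc plus cell-permeant prosubstrate) were seeded at 600 cells/well, incubated 5 h at 37 C/5% CO2, then pinned with compounds in DMSO; nonlytic luminescence tracked viability during 40 h treatment.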

[16] = A CellTox Green Cytotoxicity Assay to monitor cytotoxicity in HEK293 cells - 40 hour (AID 1224871); conditions: CellTox Green fluorescence; series mostly up to 76.8 µM; also: nearly all actives have a fitted effect of over 45% in size
Outline: as §1

[17] = target: Nuclear receptor subfamily 1 group I member 3 (Homo sapiens) (UniProt Q14994); experiment: qHTS assay to identify small molecule antagonists of the constitutive androstane receptor (CAR) signaling pathway (AID 1224838); conditions: HepG2-CYP2B6-hCAR luciferase, CITCO-stimulated, 24 h; series mostly up to 92.4 µM; also: nearly all actives have a fitted effect of over 40% in size
Nuclear receptor subfamily 1 group I member 3 (Homo sapiens), sequence (Q14994 whole entry, looked up): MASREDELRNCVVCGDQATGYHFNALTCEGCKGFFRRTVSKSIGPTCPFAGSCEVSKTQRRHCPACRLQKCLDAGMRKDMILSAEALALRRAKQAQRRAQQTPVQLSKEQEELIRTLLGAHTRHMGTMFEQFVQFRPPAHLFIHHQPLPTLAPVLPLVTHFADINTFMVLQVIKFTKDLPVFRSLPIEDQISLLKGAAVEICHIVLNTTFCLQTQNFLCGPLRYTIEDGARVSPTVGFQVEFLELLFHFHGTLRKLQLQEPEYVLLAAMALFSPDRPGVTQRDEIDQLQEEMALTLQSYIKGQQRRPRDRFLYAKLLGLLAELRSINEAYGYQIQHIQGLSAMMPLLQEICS
Outline: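 HepG2 cells stably co-transfected with hCAR and a CYP2B6-2.2kb luciferase reporter were seeded 4 h before compound addition at 15 concentrations. Cells were stimulated with 50 nM CITCO (final) for 24 h at 37 C; luciferase luminescence was then read.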

[18] = qHTS assay to identify small molecule agonists of H2AX - cell viability counter screen (AID 1224847; calls by dose curve; also: nearly all actives have a fitted effect of over 30% in size; also: potency is read from the fitted curve at half-maximal effect); conditions: CHO-K1 viability, CellTiter-Glo luminescence, 3 h; series mostly up to 154 µM
Outline: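 Viability of CHO-K1 (wild type) cells after 3 hr compound exposure was measured by CellTiter-Glo luminescence.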

[19] = qHTS RealTime-Glo MT Cell Viability Assay in HEK293 cells - 32 hour (AID 1224868); conditions: RealTime-Glo luminescence; series mostly up to 76.8 µM; also: nearly all actives have a fitted effect of over 50% in size; also: potency is read from the fitted curve at half-maximal effect
Outline: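 Reads taken at 0, 8, 16, 24, 32 and 40 h from the same wells. HEK293 cells (600/well) carried RealTime-Glo reagents from seeding, with compound added after a 5 h settle at 37 C.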

[20] = target: Nuclear receptor subfamily 1 group I member 3 (Homo sapiens) (UniProt Q14994); experiment: qHTS assay to identify small molecule agonists of the constitutive androstane receptor (CAR) signaling pathway (AID 1224839); conditions: HepG2 hCAR CYP2B6-luciferase, agonist mode, 24 h; series mostly up to 92.4 µM;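 also: HepG2 cells stably carrying human CAR and a CYP2B6 luciferase reporter; nearly all actives have a fitted effect of over 15% in size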
Outline: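 Stable hCAR/CYP2B6-2.2kb HepG2 line in DMEM with 10% FBS; compounds (15 concentrations) and 0.75 uM PK11195 final, 24 h at 37 C/5% CO2, then ONE-Glo luminescence after 30 min.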

Row | Compound | Potency [1] | Potency [2] | Potency [3] | Potency [4] | Potency [5] | Potency [6] | Potency [7] | Potency [8] | Potency [9] | outcome [10] | Potency [11] | activity change, positive = activation [12] | outcome [13] | Potency [14] | Potency [15] | Potency [16] | Potency [17] | Potency [18] | Potency [19] | Potency [20]
1 | CCC[Si](OC)(OC)OC | inactive | inactive | inactive | inactive | inactive | inactive | inactive | inactive | inactive | inactive | inactive | -6.41% | inactive | inactive | inactive | inactive | – | – | – | –
2 | CC1=C(C)C(=O)C(CCCCC#CCCCC#CCO)=C(C)C1=O | inactive | inactive | inactive | inactive | – | inactive | – | – | – | – | 13.3 µM (active) | -50.9% [at 42.5 µM] | – | inactive | – | inactive | inactive | 49.2 µM (active) | 0.674 µM (active) | –
3 | CO[C@@H]1COCC[C@@H]1N[C@@H]1CC[C@@](C(=O)N2CCc3ncc(C(F)(F)F)cc3C2)(C(C)C)C1 | inactive | inactive | inactive | – | – | – | – | – | – | inactive | – | – | inactive | inactive | inactive | inactive | inactive | inactive | 15.4 µM (active) | inactive
4 | CC(=O)Nc1cccc(N)c1 | inactive | inactive | inactive | inactive | inactive | inactive | – | inactive | inactive | – | inactive | -3.33% | inactive | inactive | inactive | inactive | – | – | – | –
5 | CCCC(=O)OCc1ccccc1 | inactive | inactive | inactive | inactive | inactive | inactive | inactive | inactive | – | inactive | inactive | 0.0767% | inactive | inactive | – | – | – | inactive | inactive | –

Source: PubChem BioAssay (Tox21)
